Experimental findings from PubChem BioAssay are described below.

Molecules are shown by their SMILES. Calls of active or inactive are those of the source.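 The calls were made as follows, unless noted: active = inhibition at or above 50% at 10 µM; inactive = inhibition below 50%.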

The nature of experiment [1]: inhibitors of TNFa-induced NFkB p65 translocation, primary screen, imaging, HUVEC, MLSMR starter and 10KST1 sets (AID 438;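 active = inhibition above 20% together with a positive visual image hit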;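 also: compound added about 3h40 before a 20 min TNFalpha stimulation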;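 as to inhibition: signal is the nuclear over cytoplasmic p65 intensity ratio per well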). As to conditions: HUVEC TNFa-induced p65 nuclear translocation; cell count: measured here: nuclei count (cytotoxicity indicator), at 2.08 µM; inhibition: at 2 µM, stronger effect = higher value, 0% TNFa-plus-vehicle, 100% no-TNFa wells.
The nature of experiment [2]: inhibitors of mutant huntingtin aggregation, primary screen, imaging, exon1htt(103Q)mCFP cells, high-content imaging (AID 483;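 active = visual image review flags a hit and inhibition of aggregation exceeds 20%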;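 also: compound exposure lasted 3 days before fixation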;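 as to nuclei count: percent of the per-plate median nuclei count of sample wells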). As to conditions: exon1htt(103Q)mCFP cell line, aggregate imaging, at 2 µM; inhibition of aggregation: stronger effect = higher value; nuclei count: measured here: cell count, toxicity.
A short description of experiment [3]: inhibitors of E-selectin induction by TNFa, primary screen, imaging, HUVEC, immunofluorescence, MLSMR starter and 10KST1 sets (AID 487;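 active = visually confirmed hit in the image check and inhibition above 20%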;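 as to inhibition: signal is fraction of cell area covered by stained E-selectin grains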;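 as to nuclei count: 100% = median nuclei count of all wells on the same plate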). The note with it: HUVEC TNFalpha-induced E-selectin immunofluorescence imaging, at 2 µM; inhibition: stronger effect = higher value; nuclei count: measured here: cell number, toxicity.
The target of experiment [4] is Voltage-gated potassium channel subunit beta-2 (Rattus norvegicus) (UniProt P62483). In words: KvBeta enzyme negative modulators, primary screen, biochemical, NADPH fluorescence (AID 622;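 active = fluorescence slope higher than the sample average by over 3 SD, cut at about -0.22 in these data, passing the limit was not always enough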;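 also: slope of raw intensity against log time taken from 70 to 1610 s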). As to conditions: recombinant KvBeta, 4-cyanobenzaldehyde reduction, at 10 µM, stronger effect = higher value.
Voltage-gated potassium channel subunit beta-2 (Rattus norvegicus), sequence (P62483 whole entry, looked up): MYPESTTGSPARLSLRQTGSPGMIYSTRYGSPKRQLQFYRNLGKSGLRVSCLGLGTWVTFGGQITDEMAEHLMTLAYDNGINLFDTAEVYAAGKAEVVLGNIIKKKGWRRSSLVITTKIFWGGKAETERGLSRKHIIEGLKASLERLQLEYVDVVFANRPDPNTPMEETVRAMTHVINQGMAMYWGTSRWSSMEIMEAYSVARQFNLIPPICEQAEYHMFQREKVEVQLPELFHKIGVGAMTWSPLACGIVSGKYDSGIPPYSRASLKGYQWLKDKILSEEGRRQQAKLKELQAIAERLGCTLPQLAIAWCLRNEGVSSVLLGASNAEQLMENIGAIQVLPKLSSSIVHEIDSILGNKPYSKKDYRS
For experiment [5] the target is unchanged. The experiment in a line: KvBeta positive modulators, primary screen, biochemical, NADPH fluorescence (AID 623;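 active = NADPH fluorescence slope more negative than the mean of all samples by about 3 SD, 99.7% confidence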;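 also: fluorescence intensity change per second fitted from 20 to 320 s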). As to conditions: Recombinant KvBeta, NADPH fluorescence decrease slope, 10 min; at 10 µM; stronger effect = lower value.
Experiment [6] addresses Alpha-2C adrenergic receptor (Homo sapiens) (UniProt P18825). The experiment in a line: modulators of alpha2C/GIRK thallium flux, primary screen, cell-based, HEK293 alpha2C/GIRK1/2 (AID 624;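 active = fluorescence slope after compound addition differing from the mean of all screened samples at 99.7% confidence, in either direction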;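 also: slope of fluorescence ratio to pre-addition baseline per second over 15 to 24 s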). The note with it: thallium flux BTC fluorescence, at 10 µM, actives lie on both sides.
Experiment [7] in a line: inhibitors of Sendai virus-induced IRF3 signaling, primary screen, TLR/RLR signaling modifier project, cell-based, Sendai virus stimulus, luciferase, 10K MLSCN set (AID 602276).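 Also: firefly luciferase from ISG56 promoter only with Renilla not read in this screen; 0% = Sendai virus plus DMSO and 100% = medium plus DMSO without virus.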 As to conditions: HEK293 RL24 IRF3 luciferase reporter, at 10 µM, stronger effect = higher value. In general terms: In a reporter assay the amount or activity of a reporter protein is the signal.
Experiment [8] in a line: inhibitors of poly I:C-induced TLR3 signaling, primary screen, cell-based, poly I:C stimulus, luciferase, 10K MLSCN set (AID 602277;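 active = inhibition of the reporter signal at or above 50%; inactive = inhibition below 50%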). As to conditions: HEK293-TLR3 RL24 IRF3 luciferase reporter, at 10 µM, stronger effect = higher value.

Alpha-2C adrenergic receptor (Homo sapiens), sequence (P18825 whole entry, looked up): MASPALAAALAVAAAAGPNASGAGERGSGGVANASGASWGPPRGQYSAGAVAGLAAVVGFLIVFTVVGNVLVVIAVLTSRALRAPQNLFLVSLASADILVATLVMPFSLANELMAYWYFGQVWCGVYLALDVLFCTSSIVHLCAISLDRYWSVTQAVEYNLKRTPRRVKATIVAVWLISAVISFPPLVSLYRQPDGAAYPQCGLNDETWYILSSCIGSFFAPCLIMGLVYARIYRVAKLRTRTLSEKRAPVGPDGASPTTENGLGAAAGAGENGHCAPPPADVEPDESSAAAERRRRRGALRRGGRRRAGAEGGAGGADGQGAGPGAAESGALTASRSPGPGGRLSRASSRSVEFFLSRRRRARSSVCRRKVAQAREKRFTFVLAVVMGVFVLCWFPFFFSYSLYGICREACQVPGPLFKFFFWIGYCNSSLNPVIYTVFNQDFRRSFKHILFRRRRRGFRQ

One may read the inhibition as the change of the read-out against control, counted positive when it falls. In the case of `CC1CCCN(C(=O)c2cc(F)c(F)cc2Cl)C1` (centres undefined), in experiment [1], the cell count came out at 888. Moreover, the inhibition in experiment [1] is -1.3% (inactive); in experiment [3], -25.2% (inactive); in experiment [7] it was 2.92% (inactive); in experiment [8] it was 7.68% (inactive). In experiment [2], the inhibition of aggregation is 39.2% (inactive). For the same compound, the nuclei count in experiment [2] was determined as 88.6%; in experiment [3] it was 94%. Also, the fluorescence slope in experiment [4] was -0.617 (inactive). Moreover, the NADPH fluorescence slope in experiment [5] was -3.8e-05 (inactive). Further, in experiment [6], the slope was 0.00409 (inactive).
As for `COc1ccccc1NC(=O)N1CCN(c2ccccc2F)CC1`, the cell count in experiment [1] came to 209. Also, the inhibition in experiment [1] was 2.5% (inactive); in experiment [3], -100% (inactive); in experiment [7], 11.9% (inactive); in experiment [8], -4.11% (inactive). For the same compound, in experiment [2], the inhibition of aggregation was -10.6% (inactive). Besides, the results for the nuclei count in experiment [2] and in experiment [3] were 99.1% and 102%, respectively. Also, the fluorescence slope in experiment [4] was -0.388 (inactive). Also, the NADPH fluorescence slope in experiment [5] is -3.6e-05 (inactive). The slope in experiment [6] is 0.00564 (inactive).
In the case of `CCOC(=O)c1ccc(NC(=O)CSC2=NC(=O)C(CC)C(=O)N2)cc1` (centres undefined), the cell count in experiment [1] came out at 534. Besides, the inhibition is -20.1% (inactive) in experiment [1], -104% (inactive) in experiment [3], -3.93% (inactive) in experiment [7] and -17% (inactive) in experiment [8]. For the same compound, in experiment [2], the inhibition of aggregation was -43.6% (inactive). In addition, the nuclei count in experiment [2] is 83.8%; in experiment [3], 102%. Further, the fluorescence slope in experiment [4] was -0.569 (inactive). Besides, the NADPH fluorescence slope in experiment [5] is 2.6e-05 (inactive). Besides, the slope in experiment [6] is 0.00682 (inactive).
`COc1cc2c(c(OC)c1)C(c1ccncc1)CC(=O)N2` (centres undefined): in experiment [1], the cell count came to 624. Moreover, the inhibition in experiment [1] is -11.6% (inactive); in experiment [3] it was -42.5% (inactive); in experiment [7] it was -9.07% (inactive); in experiment [8], 3.48% (inactive). The inhibition of aggregation in experiment [2] was -25.7% (inactive). In addition, the nuclei count worked out at 111% in experiment [2] and 116% in experiment [3]. Further, the fluorescence slope in experiment [4] is -0.565 (inactive). In experiment [5], the NADPH fluorescence slope was -2.7e-06 (inactive). For the same compound, the slope in experiment [6] is 0.0063 (inactive).
As to `O=C(NC1CCCC1)C(c1cccs1)N(Cc1ccco1)C(=O)Cn1nnc(-c2cccs2)n1` (centres undefined), in experiment [1], the cell count was determined as 482. Also, the inhibition was -3.3% (inactive) in experiment [1], 3.8% (inactive) in experiment [3], 20.2% (inactive) in experiment [7] and 23.1% (inactive) in experiment [8]. The inhibition of aggregation in experiment [2] was -7.1% (inactive). Moreover, the nuclei count in experiment [2] was found to be 102%; in experiment [3], 101%. Further, the fluorescence slope in experiment [4] is -0.487 (inactive). The NADPH fluorescence slope in experiment [5] was -3.1e-05 (inactive). For the same compound, the slope in experiment [6] is 0.00489 (inactive).
In the case of `CCSc1nc2ccccc2n1CC(N)=O`, the cell count in experiment [1] amounted to 400. In addition, the inhibition is 2.1% (inactive) in experiment [1], -62.6% (inactive) in experiment [3], 14.3% (inactive) in experiment [7] and 20.8% (inactive) in experiment [8]. Besides, the inhibition of aggregation in experiment [2] is -4% (inactive). Besides, the figures for the nuclei count in experiment [2] and in experiment [3] were 114% and 113%, respectively. For the same compound, the fluorescence slope in experiment [4] is -0.449 (inactive). For the same compound, the NADPH fluorescence slope in experiment [5] is -0.000317 (inactive). In addition, the slope in experiment [6] was 0.00599 (inactive).
In the case of `COc1ccc(-n2c(Cc3cccn3C)nnc2SCC(=O)Nc2ccccc2)cc1`, the cell count in experiment [1] came out at 527. The inhibition is -11.3% (inactive) in experiment [1], -20.6% (inactive) in experiment [3], 15.3% (inactive) in experiment [7] and 36.7% (inactive) in experiment [8]. For the same compound, in experiment [2], the inhibition of aggregation was 6.5% (inactive). The nuclei count was 79.8% in experiment [2] and 116% in experiment [3]. For the same compound, the fluorescence slope in experiment [4] is -0.55 (inactive). Further, the NADPH fluorescence slope in experiment [5] was -2.9e-05 (inactive). The slope in experiment [6] was 0.00572 (inactive).
Take `CC(=O)Nc1ccc(S(=O)(=O)NCC(C)NS(=O)(=O)c2ccc(NC(C)=O)cc2)cc1` (centres undefined): the cell count in experiment [1] is 572. Also, the inhibition in experiment [1] was -9.7% (inactive); in experiment [3], -204% (inactive); in experiment [7], -11.9% (inactive); in experiment [8], -13.4% (inactive). Besides, the inhibition of aggregation in experiment [2] is 18.1% (inactive). In addition, the nuclei count is 76% in experiment [2] and 95.1% in experiment [3]. Besides, the fluorescence slope in experiment [4] was -0.442 (inactive). The NADPH fluorescence slope in experiment [5] was 4.4e-05 (inactive). In experiment [6], the slope was 0.0079 (inactive).
`Cc1cc(=O)n2nc(N3CCCC(C(=O)N4CCN(C)CC4)C3)sc2n1` (centres undefined): in experiment [1], the cell count came out at 465. In addition, the inhibition in experiment [1] was -0.8% (inactive); in experiment [3], -186% (inactive); in experiment [7], -7.33% (inactive); in experiment [8] it was 5.83% (inactive). Further, the inhibition of aggregation in experiment [2] is 19.6% (inactive). The nuclei count in experiment [2] was determined as 92.4%; in experiment [3], 126%. The fluorescence slope in experiment [4] was -0.313 (inactive). In experiment [5], the NADPH fluorescence slope is -3.4e-05 (inactive). Besides, in experiment [6], the slope is 0.00576 (inactive).
Regarding `COc1ccc(S(=O)(=O)n2nc(OC(=O)c3ccc(C)cc3)cc2N)cc1`, the cell count in experiment [1] was determined as 566. For the same compound, the inhibition in experiment [1] is -19.6% (inactive); in experiment [3] it was -31% (inactive); in experiment [7], 14% (inactive); in experiment [8], 19.2% (inactive). For the same compound, in experiment [2], the inhibition of aggregation was -9.1% (inactive). For the same compound, the nuclei count worked out at 106% in experiment [2] and 144% in experiment [3]. For the same compound, in experiment [4], the fluorescence slope is -0.337 (inactive). In addition, the NADPH fluorescence slope in experiment [5] is -1.2e-06 (inactive). The slope in experiment [6] is 0.00323 (inactive).
Take `O=c1[nH]c(=O)n(C2CCCCCC2)c(O)c1C=NCc1ccc(F)cc1`: the cell count in experiment [1] was 666. Also, the inhibition in experiment [1] was 5% (inactive); in experiment [3] it was 3% (inactive); in experiment [7], 14.6% (inactive); in experiment [8], 26.9% (inactive). In addition, the inhibition of aggregation in experiment [2] was 0.1% (inactive). The nuclei count in experiment [2] worked out at 109%; in experiment [3] it was 110%. Also, in experiment [4], the fluorescence slope was -0.321 (inactive). The NADPH fluorescence slope in experiment [5] is 3.1e-05 (inactive). Moreover, the slope in experiment [6] is 0.00576 (inactive).
On to `CCOC(=O)c1c(C)[nH]c(C)c1C(=O)COC(=O)CNC(=O)c1ccc(OCC)cc1`, for which the cell count in experiment [1] is 708. Further, the inhibition is -2.2% (inactive) in experiment [1], -19.4% (inactive) in experiment [3], 14.3% (inactive) in experiment [7] and 28.6% (inactive) in experiment [8]. For the same compound, the inhibition of aggregation in experiment [2] was 5.2% (inactive). Besides, the nuclei count in experiment [2] amounted to 63.7%; in experiment [3], 104%. Besides, in experiment [4], the fluorescence slope was -0.456 (inactive). For the same compound, the NADPH fluorescence slope in experiment [5] is 2.3e-05 (inactive). The slope in experiment [6] is 0.00496 (inactive).
Take `C=CCSc1nc(N)c(C(=O)Nc2ccccc2C)cc1C(N)=O`: the cell count in experiment [1] amounted to 775. For the same compound, the inhibition in experiment [1] was 1.4% (inactive); in experiment [3] it was -142% (inactive); in experiment [7] it was -4.85% (inactive); in experiment [8], 24.2% (inactive). Besides, the inhibition of aggregation in experiment [2] was 15.6% (inactive). Moreover, the results for the nuclei count in experiment [2] and in experiment [3] were 96.4% and 124%, respectively. The fluorescence slope in experiment [4] was -0.46 (inactive). The NADPH fluorescence slope in experiment [5] is 1.4e-05 (inactive). The slope in experiment [6] is 0.00326 (inactive).
In the case of `Cc1cccc(OCC(=O)N2CCN(C(=O)Cc3ccccc3)CC2)c1`, in experiment [1], the cell count was 264. Further, the inhibition in experiment [1] is -5.5% (inactive); in experiment [3], -34.1% (inactive); in experiment [7] it was 5.28% (inactive); in experiment [8], 16.6% (inactive). In addition, the inhibition of aggregation in experiment [2] was 15.8% (inactive). The values for the nuclei count in experiment [2] and in experiment [3] were 85.9% and 111%, respectively. In addition, the fluorescence slope in experiment [4] is -0.502 (inactive). Besides, in experiment [5], the NADPH fluorescence slope is -4.5e-05 (inactive). In experiment [6], the slope was 0.00476 (inactive).
